Test results taken from PubChem BioAssay (EPA / NIEHS).
Active and inactive are the calls of the source. Rule for the calls: active = hit-call score of the fitted dose curve at least 0.9, where 1 is the maximum; inactive = score below 0.9.

Tests used:
[1] = ATG_E_Box_CIS: Attagene CIS-FACTORIAL HepG2 Assay for human Enhancer Box (E-box) (AID 2282936); settings: HepG2 E-box cis-reporter transcription, actives raise or lower the signal
How it was run: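 Multiplexed CIS reporter system in transiently transfected HepG2 cells measures native transcription factor activity. Reporter RNA after 24 h exposure is profiled by RT-PCR-capillary electrophoresis.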

[2] = ATG_M_61_CIS: Attagene CIS-FACTORIAL HepG2 Assay for M61 Transcription Factor (Internal Marker) (AID 2282937); settings: HepG2 Attagene CIS-FACTORIAL M61 internal marker reporter; actives raise or lower the signal
How it was run: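 Readout is reporter mRNA by RT-PCR, fluorescent primer extension and capillary electrophoresis, with gain or loss fitted relative to DMSO. Transfected HepG2 cells carrying endogenous-TF-driven cis reporters were exposed to chemicals for 24 hours.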

[3] = ATG_EGR_CIS: Attagene CIS-FACTORIAL HepG2 Assay for human Early Growth Response 1 (EGR1) (AID 2282938); settings: HepG2 Attagene CIS-FACTORIAL EGR reporter mRNA; actives raise or lower the signal
How it was run: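 After 24 h compound exposure, RNA from reporter-transfected HepG2 cells was reverse-transcribed, PCR-amplified, fluorescently labelled and resolved by capillary electrophoresis. EGR1 reporter transcript changes, up or down, were fitted against DMSO, reflecting endogenous transcription-factor activity.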

[4] = ATG_M_19_CIS: Attagene CIS-FACTORIAL HepG2 Assay for M19 Transcription Factor (Internal Marker) (AID 2282939); settings: HepG2 Attagene CIS-FACTORIAL M19 internal marker reporter; actives raise or lower the signal
How it was run: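 HepG2 cells transiently transfected with cis-regulated multiplexed reporter units, dosed 24 h. Reporter mRNA quantified by RT-PCR and capillary electrophoresis; internal background marker fitted bidirectionally versus DMSO.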

[5] = ATG_ERE_CIS: Attagene CIS-FACTORIAL HepG2 Assay for Estrogen Response Element (ERE) (AID 2282940); settings: HepG2 ERE cis-reporter, Attagene RNA transcript; actives raise or lower the signal
How it was run: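 HepG2 cells transiently transfected with multiplexed cis-element reporter units, measuring endogenous transcription factor activity; ERE reporter mRNA quantified after 24 h exposure by RT-PCR, fluorescent labelling, HpaI digestion and capillary electrophoresis. Bidirectional change versus DMSO.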

[6] = ATG_Ets_CIS: Attagene CIS-FACTORIAL HepG2 Assay for human Erythroblast Transformation Specific (ETS) (AID 2282941); settings: HepG2 ETS cis-reporter transcription, actives raise or lower the signal
How it was run: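 Human HepG2 hepatoma cells were transiently transfected with promoter-driven reporter constructs and treated for 24 hours. Reporter transcripts were quantified by RT-PCR with fluorescent primer extension; bidirectional curve fitting used DMSO as reference.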

[7] = ATG_FoxO_CIS: Attagene CIS-FACTORIAL HepG2 Assay for human Forkhead box O (FoxO) (AID 2282943); settings: HepG2 Attagene cis-reporter, FoxO element, mRNA; actives raise or lower the signal
How it was run: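 Values reflect reporter mRNA induction or loss in HepG2 cells 24 h post-dosing, fitted bidirectionally with DMSO as negative control and baseline. Detection used RT-PCR and fluorescence capillary electrophoresis.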

[8] = ATG_GATA_CIS: Attagene CIS-FACTORIAL HepG2 Assay for human GATA Binding Protein (AID 2282944); settings: HepG2 GATA cis-element reporter, Attagene multiplex mRNA; actives raise or lower the signal
How it was run: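 HepG2 cells transiently transfected with multiplexed cis-element reporter units measure endogenous GATA activity; after 24 h compound exposure, reporter mRNA quantified by RT-PCR and capillary electrophoresis. Changes fitted in both directions vs DMSO.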

[9] = ATG_GLI_CIS: Attagene CIS-FACTORIAL HepG2 Assay for human Zinc Finger Protein GLI1 (AID 2282945); settings: HepG2, Attagene cis-factorial reporter mRNA, GLI element; actives raise or lower the signal
How it was run: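 HepG2 cells transiently transfected with cis-promoter multiplexed reporter units report endogenous transcription factor activity. After 24 h chemical exposure, reporter mRNA was quantified by RT-PCR, 6-FAM labelling, HpaI digestion and capillary electrophoresis, with bidirectional fitting against DMSO.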

[10] = ATG_GRE_CIS: Attagene CIS-FACTORIAL HepG2 Assay for human Glucocorticoid Response Elements (GRE) (AID 2282947); settings: HepG2 GRE cis-reporter, Attagene multiplex mRNA; actives raise or lower the signal
How it was run: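 Following 24 h chemical exposure of transiently transfected HepG2 cells, total RNA was reverse-transcribed and reporter cDNA amplified, fluorescently labelled and sized by capillary electrophoresis. Signal gain or loss was fitted relative to DMSO vehicle.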

[11] = ATG_ISRE_CIS: Attagene CIS-FACTORIAL HepG2 Assay for human Interferon Regulatory Factor 1 (IRF1) binding to an Interferon-Stimulated Response Element (ISRE) (AID 2282948); settings: HepG2 ISRE cis-reporter (Attagene), mRNA transcription readout; actives raise or lower the signal
How it was run: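 Cell-based cis-reporter assay; HepG2; 24 h exposure; reporter mRNA by RT-PCR plus capillary electrophoresis fluorescence; activity in either direction scored relative to DMSO.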

[12] = ATG_M_32_CIS: Attagene CIS-FACTORIAL HepG2 Assay for M32 Transcription Factor (Internal Marker) (AID 2282949); settings: HepG2 Attagene cis-factorial M32 reporter, mRNA; actives raise or lower the signal;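 note: background control marker of the multiplexed CIS panel rather than a real target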
How it was run: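 Fluorescent capillary electrophoresis peaks of HpaI-digested, FAM-labelled RT-PCR reporter products give the signal. Source: transiently transfected human liver HepG2 cells, 24 h after chemical dosing; bidirectional fitting against DMSO.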

[13] = ATG_M_06_CIS: Attagene CIS-FACTORIAL HepG2 Assay for M06 Transcription Factor (Internal Marker) (AID 2282950); settings: HepG2 Attagene CIS-FACTORIAL M06 internal marker reporter; actives raise or lower the signal
How it was run: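 Internal background marker within multiplexed cis-reporter HepG2 system. Cells transiently transfected, dosed 24 h; reporter mRNA measured by RT-PCR, HpaI digestion and capillary electrophoresis. Bidirectional fit relative to DMSO.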

[14] = target: Hypoxia-inducible factor 1-alpha (Homo sapiens) (UniProt Q16665); test: ATG_HIF1a_CIS: Attagene CIS-FACTORIAL HepG2 Assay for human Hypoxia Inducible Factor 1 (HIF1A) (AID 2282951); settings: HepG2 Attagene cis-factorial HIF1a reporter transcription; actives raise or lower the signal
How it was run: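 Activity is fitted in both directions relative to DMSO. Reporter transcripts are read by RT-PCR, fluorescent primer extension and capillary electrophoresis after 24 h chemical treatment. The cells are HepG2 carrying transiently transfected cis-element-driven reporter units responding to endogenous factors.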

[15] = target: Hepatocyte nuclear factor 6 (Homo sapiens) (UniProt Q9UBC0); test: ATG_HNF6_CIS: Attagene CIS-FACTORIAL HepG2 Assay for human Hepatocyte Nuclear Factor 6 (HNF6) (AID 2282952); settings: HepG2 Attagene cis-factorial HNF6 reporter transcription; actives raise or lower the signal
How it was run: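 HepG2 cells transiently transfected with cis-element-driven multiplexed reporter units measuring endogenous transcription factor activity. After 24 h exposure, reporter mRNA quantified by RT-PCR, FAM-labelled fragments and capillary electrophoresis; bidirectional fitting versus DMSO.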

[16] = target: Heat shock factor protein 1 (Homo sapiens) (UniProt Q00613); test: ATG_HSE_CIS: Attagene CIS-FACTORIAL HepG2 Assay for human Heat Shock Transcription Factor 1 (HSE) (AID 2282953); settings: HepG2 HSE cis-reporter, Attagene RNA transcription; actives raise or lower the signal
How it was run: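 HepG2 cells transfected with cis-promoter reporter units sensing endogenous transcription factor activity; reporter mRNA quantified 24 h post-dose by RT-PCR and capillary electrophoresis of 6-FAM-labelled products. Bidirectional fitting against DMSO.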

[17] = ATG_MRE_CIS: Attagene CIS-FACTORIAL HepG2 Assay for human Metal Responsive Element (MRE) (AID 2282954); settings: HepG2 MRE cis-reporter transcription, Attagene multiplex; actives raise or lower the signal
How it was run: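 Step one: transfect HepG2 with cis-regulated reporter units. Step two: dose 24 h. Step three: isolate RNA, RT-PCR, 6-FAM label, HpaI digest, capillary electrophoresis. Fit bidirectionally to DMSO.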

[18] = ATG_PBREM_CIS: Attagene CIS-FACTORIAL HepG2 Assay for human Phenobarbital-responsive Enhancer Module (PBREM) (AID 2282955); settings: HepG2 PBREM cis-reporter, Attagene multiplexed transcription; actives raise or lower the signal
How it was run: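 Endogenous transcription factor activity was read from reporter transcripts in transiently transfected human HepG2 liver cells after 24 h dosing. RT-PCR products were fluorescently labelled, HpaI-cut and sized by capillary electrophoresis; activity fitted bidirectionally against DMSO baseline.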

[19] = target: Hepatocyte nuclear factor 3-beta (Homo sapiens) (UniProt Q9Y261); test: ATG_FoxA2_CIS: Attagene CIS-FACTORIAL HepG2 Assay for human Forkhead box A2 (FOXA2) (AID 2282942); settings: HepG2 cis-reporter transcription factor activity, 24 h; actives raise or lower the signal
How it was run: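 Endogenous transcription factor activity is captured via cis-element-driven reporter transcripts in transfected HepG2. Total RNA taken at 24 h post-dosing; labelled RT-PCR products resolved by capillary electrophoresis. Gain or loss fitted versus DMSO.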

[20] = target: Bile acid receptor (Homo sapiens) (UniProt Q96RI1); test: ATG_IR1_CIS: Attagene CIS-FACTORIAL HepG2 Assay for human Nuclear Receptor Subfamily 1 Group H Member 4 (NR1H4), IR1 submotif (AID 2282946); settings: IR1 reporter transcription, actives raise or lower the signal
How it was run: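 Transient MRTU transfection, HepG2; 24 h dosing; RNA → RT-PCR → 6-FAM primer extension → HpaI digest → capillary electrophoresis fluorescence. Gain/loss of signal fitted relative to DMSO.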

Measured: AC50

Heat shock factor protein 1 (Homo sapiens), sequence (Q00613 whole entry, looked up): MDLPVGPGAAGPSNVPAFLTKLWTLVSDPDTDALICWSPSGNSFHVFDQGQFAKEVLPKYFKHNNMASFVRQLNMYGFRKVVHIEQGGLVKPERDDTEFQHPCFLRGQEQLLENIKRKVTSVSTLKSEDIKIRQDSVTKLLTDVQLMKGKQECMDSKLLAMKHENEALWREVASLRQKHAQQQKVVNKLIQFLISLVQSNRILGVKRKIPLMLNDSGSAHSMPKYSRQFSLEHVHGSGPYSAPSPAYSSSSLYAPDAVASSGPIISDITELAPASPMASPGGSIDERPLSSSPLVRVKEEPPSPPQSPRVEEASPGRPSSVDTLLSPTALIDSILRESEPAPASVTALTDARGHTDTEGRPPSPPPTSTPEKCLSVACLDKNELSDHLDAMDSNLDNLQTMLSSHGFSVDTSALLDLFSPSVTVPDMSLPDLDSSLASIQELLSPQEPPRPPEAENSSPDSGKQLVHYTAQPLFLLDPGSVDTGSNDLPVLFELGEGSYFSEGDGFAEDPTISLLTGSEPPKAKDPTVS
Hepatocyte nuclear factor 6 (Homo sapiens), sequence (Q9UBC0 whole entry, looked up, the tested form may be a part): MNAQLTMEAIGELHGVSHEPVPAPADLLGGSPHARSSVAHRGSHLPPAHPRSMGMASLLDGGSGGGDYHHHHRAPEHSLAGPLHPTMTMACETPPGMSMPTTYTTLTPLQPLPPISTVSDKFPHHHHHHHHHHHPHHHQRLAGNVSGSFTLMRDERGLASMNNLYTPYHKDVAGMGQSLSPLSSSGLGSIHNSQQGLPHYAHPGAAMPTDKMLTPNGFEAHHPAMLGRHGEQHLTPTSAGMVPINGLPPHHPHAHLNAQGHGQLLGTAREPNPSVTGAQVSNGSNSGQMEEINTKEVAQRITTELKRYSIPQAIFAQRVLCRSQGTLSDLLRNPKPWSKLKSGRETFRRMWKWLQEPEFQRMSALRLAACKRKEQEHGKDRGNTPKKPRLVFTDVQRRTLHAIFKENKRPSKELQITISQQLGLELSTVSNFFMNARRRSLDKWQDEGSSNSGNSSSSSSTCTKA
Hypoxia-inducible factor 1-alpha (Homo sapiens), sequence (Q16665 whole entry, looked up): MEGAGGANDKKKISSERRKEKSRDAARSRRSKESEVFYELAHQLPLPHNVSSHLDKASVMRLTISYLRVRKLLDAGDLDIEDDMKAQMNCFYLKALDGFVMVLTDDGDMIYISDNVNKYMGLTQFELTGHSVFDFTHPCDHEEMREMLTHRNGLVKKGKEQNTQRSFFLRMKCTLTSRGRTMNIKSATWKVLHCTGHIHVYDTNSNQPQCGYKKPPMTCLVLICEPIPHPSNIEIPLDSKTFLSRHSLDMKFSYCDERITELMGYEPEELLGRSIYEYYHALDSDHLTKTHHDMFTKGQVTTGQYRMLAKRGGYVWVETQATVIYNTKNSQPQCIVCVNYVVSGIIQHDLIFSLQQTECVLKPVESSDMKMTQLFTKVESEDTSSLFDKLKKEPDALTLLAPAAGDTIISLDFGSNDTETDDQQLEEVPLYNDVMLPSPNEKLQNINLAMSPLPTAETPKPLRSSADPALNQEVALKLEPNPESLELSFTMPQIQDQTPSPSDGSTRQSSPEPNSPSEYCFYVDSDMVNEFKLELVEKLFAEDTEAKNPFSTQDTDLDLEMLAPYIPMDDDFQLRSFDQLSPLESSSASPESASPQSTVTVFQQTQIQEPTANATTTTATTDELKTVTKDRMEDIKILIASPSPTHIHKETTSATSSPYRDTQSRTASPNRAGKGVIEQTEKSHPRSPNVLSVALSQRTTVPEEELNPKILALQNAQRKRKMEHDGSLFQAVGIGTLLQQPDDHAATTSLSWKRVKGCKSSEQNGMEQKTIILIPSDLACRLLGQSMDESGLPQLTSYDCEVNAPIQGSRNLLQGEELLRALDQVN
Hepatocyte nuclear factor 3-beta (Homo sapiens), sequence (Q9Y261 whole entry, looked up): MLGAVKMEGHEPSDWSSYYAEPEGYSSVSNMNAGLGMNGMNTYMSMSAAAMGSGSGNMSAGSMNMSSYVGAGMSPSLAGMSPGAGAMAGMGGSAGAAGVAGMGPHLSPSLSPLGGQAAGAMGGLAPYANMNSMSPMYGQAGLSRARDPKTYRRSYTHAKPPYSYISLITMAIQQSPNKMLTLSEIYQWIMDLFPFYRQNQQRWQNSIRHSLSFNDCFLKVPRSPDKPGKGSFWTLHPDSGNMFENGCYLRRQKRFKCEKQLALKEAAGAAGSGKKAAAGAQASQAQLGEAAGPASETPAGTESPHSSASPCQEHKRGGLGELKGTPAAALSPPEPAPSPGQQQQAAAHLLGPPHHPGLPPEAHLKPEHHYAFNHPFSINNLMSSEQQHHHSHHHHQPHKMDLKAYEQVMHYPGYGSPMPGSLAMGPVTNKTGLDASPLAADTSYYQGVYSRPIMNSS
Bile acid receptor (Homo sapiens), sequence (Q96RI1 whole entry, looked up): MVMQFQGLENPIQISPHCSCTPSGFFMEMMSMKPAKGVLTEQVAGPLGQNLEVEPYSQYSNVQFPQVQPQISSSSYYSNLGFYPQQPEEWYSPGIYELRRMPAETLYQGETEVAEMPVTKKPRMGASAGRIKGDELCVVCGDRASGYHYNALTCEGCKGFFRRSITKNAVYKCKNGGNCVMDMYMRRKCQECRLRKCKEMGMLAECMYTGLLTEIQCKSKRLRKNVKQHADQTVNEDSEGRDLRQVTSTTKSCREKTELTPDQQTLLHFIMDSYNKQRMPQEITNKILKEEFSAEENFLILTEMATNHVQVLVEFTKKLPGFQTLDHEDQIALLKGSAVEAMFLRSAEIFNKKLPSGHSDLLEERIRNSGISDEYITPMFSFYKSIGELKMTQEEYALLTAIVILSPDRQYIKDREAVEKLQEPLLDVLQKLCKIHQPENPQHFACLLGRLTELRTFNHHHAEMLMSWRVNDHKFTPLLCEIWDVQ

C=CC(=O)OCCC(=O)O
inactive: [1] | [2] | [3] | [4] | [5] | [6] | [7] | [8] | [9] | [10] | [11] | [12] | [13] | [14] | [15] | [16] | [17] | [18]

CC=CC(F)(F)C(F)(F)C(F)(F)F
inactive: [1] | [2] | [3] | [4] | [5] | [19] | [7] | [8] | [9] | [20] | [10] | [11] | [13] | [14] | [15] | [16] | [17] | [18]

CC(=O)[C@@]1(O)CC[C@H]2[C@@H]3C[C@H](C)C4=CC(=O)C=C[C@]4(C)[C@@]3(F)[C@@H](O)C[C@@]21C
inactive: [1] | [2] | [3] | [4] | [5] | [19] | [7] | [8] | [9] | [20] | [11] | [13] | [14] | [15] | [16] | [18]
active: [10] 0.0821 µM

CCCCC/C=C\C/C=C\CCCCCCCC(=O)OC
active: [3] 100 µM | [9] 162 µM | [11] 80.7 µM | [16] 153 µM
inactive: [1] | [2] | [5] | [6] | [19] | [7] | [8] | [12] | [13] | [14] | [15] | [17] | [18]

CC(=O)OCCC1CCCCC1
inactive: [1] | [2] | [3] | [4] | [5] | [19] | [7] | [8] | [9] | [10] | [11] | [12] | [13] | [14] | [15] | [16] | [18]

CCCOCCOCCOCCO
inactive: [1] | [2] | [3] | [5] | [6] | [19] | [7] | [8] | [9] | [20] | [12] | [13] | [14] | [15] | [16] | [17]

c1ccc(CNCc2ccccc2)cc1
inactive: [1] | [2] | [3] | [4] | [5] | [19] | [7] | [8] | [9] | [10] | [11] | [12] | [13] | [14] | [15] | [16] | [18]

COCCOCCOCCOCCOC
inactive: [1] | [2] | [3] | [5] | [6] | [19] | [7] | [8] | [9] | [10] | [11] | [12] | [13] | [14] | [15] | [17]
